Experimental data as given in PubChem BioAssay AID504326 (The Scripps Research Institute Molecular Screening Center, 2011).
Among all 340,000 compounds or so, about 990 (0.29%) were called active. Rule as the data show it: active = activation above about 18%; inactive = the rest. Only a selection was taken, and actives are over-represented in it overall.

Each compound was assayed against Mu-type opioid receptor (Homo sapiens) + Delta-type opioid receptor (Homo sapiens) (UniProt P35372+P41143) (assay: inducers of mu-delta opioid receptor heterodimers – cell-based, luminescence, primary screen (AID 504326;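 also: 0% = vehicle-treated cells and 100% = reference agonist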)). Conditions: cells, OPRM1-OPRD1 heterodimerization, at 9.3 µM, active compounds read high.
Chain of Mu-type opioid receptor (Homo sapiens) + Delta-type opioid receptor (Homo sapiens) (P35372 whole entry, looked up): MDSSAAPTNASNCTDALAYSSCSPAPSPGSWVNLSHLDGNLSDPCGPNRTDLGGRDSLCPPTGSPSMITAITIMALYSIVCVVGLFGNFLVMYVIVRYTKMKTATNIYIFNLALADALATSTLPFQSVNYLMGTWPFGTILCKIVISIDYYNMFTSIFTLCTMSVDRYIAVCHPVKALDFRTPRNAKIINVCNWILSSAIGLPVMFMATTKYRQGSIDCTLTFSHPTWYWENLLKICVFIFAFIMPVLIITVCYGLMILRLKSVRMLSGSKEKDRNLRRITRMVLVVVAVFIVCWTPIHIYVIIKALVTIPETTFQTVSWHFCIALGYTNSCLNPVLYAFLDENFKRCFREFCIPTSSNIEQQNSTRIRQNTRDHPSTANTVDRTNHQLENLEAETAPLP
Chain of Mu-type opioid receptor (Homo sapiens) + Delta-type opioid receptor (Homo sapiens) (P41143 whole entry, looked up): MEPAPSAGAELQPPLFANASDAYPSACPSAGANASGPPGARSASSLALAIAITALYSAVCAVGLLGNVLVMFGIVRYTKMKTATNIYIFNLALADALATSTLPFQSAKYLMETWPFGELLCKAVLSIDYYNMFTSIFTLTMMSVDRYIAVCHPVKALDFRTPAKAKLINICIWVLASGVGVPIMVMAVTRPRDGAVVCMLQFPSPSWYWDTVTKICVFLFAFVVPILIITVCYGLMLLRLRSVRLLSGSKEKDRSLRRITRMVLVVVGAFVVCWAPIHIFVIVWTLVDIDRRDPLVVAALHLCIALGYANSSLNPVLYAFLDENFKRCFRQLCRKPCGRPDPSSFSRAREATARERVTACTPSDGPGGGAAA

activation, inactive:
O=C(c1cccc([N+](=O)[O-])c1)N1CCN(Cc2ccccc2)CC1 -2.62%
O=C(/C=C/c1cnc2ccccc2n1)NC1CCCCCC1 -1.86%
COc1ccc(CCNC(=O)CN(c2ccccc2)S(C)(=O)=O)cc1OC 0.27%
Cc1ccc2nc(-c3ccncc3)cc(C(=O)Nc3ccc(OC(F)F)cc3)c2c1 8.59%
CC(C)Cc1nnc(NC(=O)CN2C(=O)NC3(CCCCC3)C2=O)s1 -1.6%
CCN(CC)C(=O)CC1(c2ccccc2OC)CCOC(C(C)C)C1 (configuration not stated) -2.63%
FC(F)(F)c1ccc2nnc(-c3c(Cl)cccc3Cl)n2c1 -0.01%
Cc1ccc(CCN2CC(C(=O)NCCc3ccccc3)CC2=O)cc1 (configuration not stated) -2.88%
CC(c1ccccn1)N(C)C(=O)c1ccc2nc(Cc3cccc(Cl)c3)oc2c1 (configuration not stated) -0.53%
Cc1ccc(F)cc1S(=O)(=O)Nc1cccc(C(=O)N2CCCC(C(N)=O)C2)c1 (configuration not stated) 3.39%
Cc1cc2c(cc1C)N(Cc1ccccc1)C1=NCCCN12 -3.79%
NS(=O)(=O)c1ccc(CCNc2nc(C(F)(F)F)nc3ccccc23)cc1 -1.85%
CCc1ccc(NC(=O)COC(=O)c2cccs2)cc1 0.52%
O=C1c2cccc3c([N+](=O)[O-])ccc(c23)C(=O)N1CC1CCCO1 (configuration not stated) 2.93%
O=C(Nc1ncccc1O)c1ccc(S(=O)(=O)N2CCCCCC2)cc1 -4.61%
COc1ccc(C2Nc3ccccc3C(=O)N2Cc2ccccc2)cc1Cn1nnc2ccccc21 (configuration not stated) 15.1%
CCC(C(=O)OCC(=O)Nc1c(Cl)cc(Cl)cc1Cl)c1ccccc1 (configuration not stated) 6.24%
Cn1cccc1/C=N/NC(=O)c1ccc(OC(F)(F)C(F)F)cc1 -1.62%
Cc1ccc(CNC(=O)[C@@H](NC(=O)Cc2ccccc2)C(C)C)cc1 2.39%
COc1ccccc1CNC(=O)c1ccc(Cl)c(S(=O)(=O)N2CCCC2)c1 -1.63%
CC1(C)C(C=C(Cl)Cl)C1C(=O)N(Cc1ccc(Cl)cc1)C1CCS(=O)(=O)C1 (configuration not stated) 0.69%
CCC(C)(C)C1CCC(=NNC(=O)c2ccc(Br)o2)CC1 (configuration not stated) -0.98%
Cc1ccc(S(=O)(=O)NC(C(=O)N2CCOCCOCCOCCOCC2)c2ccccc2)cc1 (configuration not stated) -1.61%
CN(C(=O)c1ccc(NC(=O)Cc2cccc(NC(=O)C3CCN(C(=O)c4ccccc4)CC3)c2)cc1)C1CC1 -0.88%
CCOc1ccc(C(=O)Nc2ccc(S(=O)(=O)NCC3CCCO3)cc2)cc1OCC (configuration not stated) -4.05%
COc1cc(C(=O)N(Cc2ccc(N(C)C)cc2)C2CCS(=O)(=O)C2)cc(OC)c1OC (configuration not stated) -1.82%
CCOc1ccc(OCC)c(-c2c(=O)n(OCc3ccc(Cl)cc3)c3ccccc3[n+]2[O-])c1 -0.14%
CN(CC(=O)NCCc1ccccc1)S(=O)(=O)c1cnc[nH]1 -1.45%
CC(Sc1nnc(CNC(=O)c2ccccc2F)n1C)C(=O)Nc1nccs1 (configuration not stated) -0.21%
C=C(C)COc1ccc(-c2nc(N)ncc2-c2ccccc2OC)c(O)c1 5.76%
Cc1ccc(NC(=O)COc2ccc(/C=C3/NC(=O)NC3=O)cc2)cc1 2.37%
Cc1cc(C)c2c(=O)[nH]c(SCC(=O)Nc3ccc(Br)cc3)nc2n1 2.08%
COc1cc(C(=O)OCC(=O)NC23CC4CC(CC(C4)C2)C3)cc(OC)c1OC -1.44%
CCOc1ccc(NC(=O)CCS(=O)(=O)c2cccc3nsnc23)cc1 -1.59%
O=C(CC(=O)N/N=C\c1cccc(Cl)c1Cl)NCc1ccccc1 1.01%
CCS(=O)(=O)c1ccc(O)c(NC(=O)COc2ccc(Cl)cc2)c1 -5.16%
CC(=O)Nc1ccc(S(=O)(=O)N(C)c2ccc(OCC(=O)OCC(=O)N3CCCCC3)cc2)cc1 -0.7%
COCCN(CCOC)S(=O)(=O)c1ccc(/C(O)=C(\C#N)c2nc3ccccc3[nH]2)cc1 -0.63%
CCSC1=C(C#N)C(=O)n2c1cc1c2CCCC1 -1.61%
CC(NC(=O)C(C)(C)C)C(c1cccs1)N1CCN(Cc2ccccc2)CC1 (configuration not stated) -1.34%
CC(OC(=O)/C=C/c1ccccc1)C(=O)NC1CCCCC1C (configuration not stated) -0.81%
COc1ccc(CCNC(=O)C(Sc2ccccn2)c2ccccc2)cc1OC (configuration not stated) -2.64%
CCOc1ccccc1-c1nc(CN2CCC(C(=O)N3CCOCC3)CC2)c(C)o1 -0.49%
COc1ccc(/C=C2/S/C(=N/N=C3\CC4CCC3(C)C4(C)C)NC2=O)cc1 (configuration not stated) 0.11%
Cc1ccc(Nc2nc(Cl)c(C=O)s2)cc1 4.48%
CNC(=O)c1[nH]cnc1C(=O)N[C@@H](CC(C)C)C(=O)OC(C)(C)C 0.92%
CC(NC(=O)c1ccccc1)C(=O)Nc1ccccc1 (configuration not stated) -3.96%
c1ccc(-c2ccccc2OCCN2CCCCC2)cc1 -3.6%
O=C(N1CCOCC1)N(Cc1ccccc1)c1ccccn1 -1.92%
CCN(CC(=O)Nc1ccc(S(=O)(=O)N2CCCC2)cc1)CC(=O)Nc1cccc(OC)c1 -3.32%
CC(CNc1ccc([N+](=O)[O-])c2cccnc12)Nc1c([N+](=O)[O-])cc(C(F)(F)F)cc1[N+](=O)[O-] (configuration not stated) 0.2%
Cc1c(C(=O)c2cccc([N+](=O)[O-])c2)c2ccccn2c1CCC#N -2.59%
O=C(CSc1nc2ccccc2[nH]1)N/N=C/C=C\c1ccccc1[N+](=O)[O-] -1.78%
C#CC(CCN1CCCCC1)(OC)c1ccccc1 (configuration not stated) -1.1%
CCNC(=O)CN(c1ccc(C)cc1)S(=O)(=O)c1ccc(SC)cc1 -4.37%
O=C(CC(c1ccccc1)c1ccccc1)NCC(O)c1ccc([N+](=O)[O-])cc1 (configuration not stated) 2.4%
O=C(COc1ccc2ccc(=O)oc2c1)NCC(O)c1ccccc1 (configuration not stated) -1.9%
CNC(=O)NC(=O)C(C)N1CCN(C/C=C/c2ccccc2)CC1 (configuration not stated) 0.24%

activation, active:
CN1CCN(c2ccc([N+](=O)[O-])c(Sc3nc4ccccc4[nH]3)c2)CC1 55.9%
Cc1ccc(CNC(=O)CC(NC(=O)c2ccccc2)c2ccccc2)cc1 (configuration not stated) 22.7%
Cc1ccc2nc(-c3ccncc3)cc(C(=O)Nc3ccncc3)c2c1 24%
COc1ccc(SC[C@H](Cc2ccccc2)N2CCN(CCc3ccccc3)CCC2=O)cc1 26.4%
CN(C)C(CNC(=O)c1ccc(S(=O)(=O)NCc2ccco2)cc1)c1ccccc1 (configuration not stated) 20.7%
O=C(NCc1cn2ccsc2n1)Nc1ccc(Cl)cc1 30.4%
CN(C)C(CNC(=O)Cc1ccc([N+](=O)[O-])cc1)c1ccccc1 (configuration not stated) 67.1%
CN1C(CC(=O)Nc2ccc(Br)cc2)c2ccccc2CC1(C)C (configuration not stated) 77.8%
O=C1N/C(=C/c2cccs2)C(=O)N1Cc1ccc(F)cc1 18.9%
CC(c1cccnc1)N(CCN(C)C)C(=O)Nc1ccc(Cl)c(Cl)c1 (configuration not stated) 35.5%
CC(OC(=O)/C=C/c1ccccc1)C(=O)Nc1ccc(C(N)=O)cc1 (configuration not stated) 34.1%
COc1ccc(C2Nc3ccccc3C(=O)N2c2ccc(F)cc2)cc1Cn1nnc2ccccc21 (configuration not stated) 29.4%
Cc1ccc(CN(C(=O)c2sc3ccccc3c2Cl)C2CCS(=O)(=O)C2)cc1 (configuration not stated) 26.2%
CN(CC(=O)Nc1ccc(Cl)cc1)C(=O)c1ccc(COc2ccccc2)cc1 22.2%
